Source: PubChem BioAssay (NCI)
This is part of a sample that, as a whole, favours compounds with a hit. Of some 83,000 tested, about 20% had one in any assay.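 Single-concentration screen, 48 h exposure, 96-well plates. Endpoint: percent growth. Below 10 = active.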 Active and inactive are the calls of the source.

tested on: SNB-19 CNS; experiment: NCI-60 one-dose screen, 48 h (100 = growth as untreated, 0 = no growth, -100 = all killed); conditions: 10 µM unless noted

Compound | growth
Cn1c(/C(C#N)=C/c2ccc3ccccc3c2)cc2ccccc21 | 23.9% (inactive)
Cn1cc(-c2nc(-c3c[nH]c4ncccc34)cs2)c2cc(F)ccc21 | 53.3% (inactive)
CC(=O)N1N=C(c2ccc(C)cc2)CC1c1ccc(Oc2ccc(Br)cc2)cc1 (centres undefined) | 84.9% (inactive)
NC1=NN=C2N(N)C(=O)c3cnn(-c4ccccc4)c3N2c2nc(-c3ccccc3)cc(-c3ccccc3)c21 | 93.5% (inactive)
Fc1ccc2nc(-c3cc(-c4ccc5c(c4)OCO5)n[nH]3)[nH]c2c1 | 72.1% (inactive)
CN(C)c1ccc(-c2ccc(-c3ccc(C(=N)N)c(F)c3)s2)cc1 | -71% (active)
Cc1c(C)c2c(c(C)c1NC(=O)CCCCCCC(=O)O)CCC(C)(CCCC(C)CCCC(C)CCCC(C)C)O2 (centres undefined) | 101% (inactive)
Cc1cc(C)nc(NC(N)=NCCc2ccccc2)n1 | 46.8% (inactive)
C=C(C)[C@@H]1CC[C@]2(C(=O)O)CC[C@]3(C)[C@H](CC[C@@H]4[C@@]5(C)C/C(=C/c6ccc(OC)cc6)C(=O)C(C)(C)[C@@H]5CC[C@]43C)[C@@H]12 | 32.3% (inactive)
COc1ccc2[nH]cc(-c3nc(-c4c[nH]c5ncccc45)cs3)c2c1 | 77.4% (inactive)
CCc1ccc(-c2ccc(Nc3ccccc3)nn2)cc1S(N)(=O)=O | 105% (inactive)
Cn1cccc1/C=C1/SC(=S)N(CCc2ccc(O)cc2)C1=O | 47.2% (inactive)
CN1CCN(CCOc2ccc(-c3cnc4c(-c5ccccc5F)cnn4c3)cc2)CC1 | 69.1% (inactive)
O=c1c(CNc2ccc(S(=O)(=O)Nc3ncccn3)cc2)coc2ccccc12 | 94.2% (inactive)
